# Results as given in PubChem BioAssay.
# Calls of active or inactive are those of the source. Unless noted, no rule for the calls is given here.
# Key:
# [1] = A549 cell viability effects, profiling panel, calcein-AM fluorescence, 48 h, basal (AID 1162); details: higher = more signal; also: test concentration not given here
# [2] = adipocyte viability effects, profiling panel, cell-based, 3T3-L1 adipocytes, calcein-AM fluorescence, 48 h, basal (AID 1163); details: 3T3-L1 adipocytes viability, higher = more signal; also: test concentration not given here
# [3] = HepG2 cell viability effects, profiling panel, calcein-AM fluorescence, 48 h, basal (AID 1164); details: higher = more signal; also: test concentration not given here
# [4] = MM1S cell viability effects, profiling panel, calcein-AM fluorescence, 48 h, basal (AID 1165); details: higher = more signal;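 also: viability of MM1S multiple myeloma cells under basal unstimulated conditions; test concentration not given here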
# [5] = basal RPMI8226 viability, no added stimulus, profiling panel, cell-based, calcein-AM fluorescence, 48 h, PK04 Diversity Set (AID 1166); details: RPMI8226 myeloma viability, higher = more signal;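 also: cells grown under basal conditions without added stimulus; test concentration not given here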
# [6] = basal HepG2 mitochondrial membrane potential changes, profiling panel, cell-based, JC-1 fluorescence, 24 h, 100 nL compound (AID 1167); details: higher = more signal; also: test concentration not given here
# [7] = basal 3T3-L1 adipocyte mitochondrial potential changes, profiling panel, cell-based, JC-1 fluorescence, 3T3-L1 adipocytes, 24 h, 100 nL compound (AID 1168); details: JC-1 mitochondrial fluorescence, higher = more signal, called active from +8 up or from −8 down; also: test concentration not given here
# [8] = basal RPMI8226 mitochondrial membrane potential changes, profiling panel, cell-based, JC-1 fluorescence, 24 h, 100 nL compound (AID 1169); details: RPMI8226 myeloma, JC-1 mitochondrial potential fluorescence, higher = more signal; also: test concentration not given here
# [9] = basal MM1S mitochondrial membrane potential changes, profiling panel, cell-based, JC-1 fluorescence, 24 h, 100 nL compound (AID 1170); details: higher = more signal; also: test concentration not given here
# [10] = A549 lung cancer cell viability effects, profiling panel, resazurin fluorescence, 24 h, PK04 Diversity Set (AID 1171); details: higher = more signal, called active from +8 up or from −8 down; also: test concentration not given here
# [11] = HepG2 liver cancer cell viability effects, profiling panel, resazurin fluorescence, 24 h, PK04 Diversity Set (AID 1172); details: higher = more signal; also: test concentration not given here
# [12] = basal S. cerevisiae growth modulation, no modifier, primary screen, OD600, strain BY4716, 24 h, basal condition (AID 1173); details: OD600, 24 h, higher = more signal, called active from +8 up or from −8 down
# [13] = MM1S myeloma cell viability, profiling panel, resazurin fluorescence, basal, 24 h, PK04 Diversity Set (AID 1174); details: higher = more signal, called active from +8 up or from −8 down;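 also: MM1S multiple myeloma cell line; test concentration not given here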
# [14] = molecular target: Dihydroorotate dehydrogenase (quinone), mitochondrial (Plasmodium falciparum (isolate 3D7)) (UniProt Q08210); test: PfDHODH enzyme inhibitors, primary screen, biochemical, C-terminal His tag, absorbance 600 nm (AID 1175); details: DCIP absorbance 600 nm, higher = more signal, called active from +8 up or from −8 down;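 also: recombinant parasite enzyme with a five histidine tag at its C terminus; test concentration not given here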
# Sequence of Dihydroorotate dehydrogenase (quinone), mitochondrial (Plasmodium falciparum (isolate 3D7)) (Q08210 whole entry, looked up): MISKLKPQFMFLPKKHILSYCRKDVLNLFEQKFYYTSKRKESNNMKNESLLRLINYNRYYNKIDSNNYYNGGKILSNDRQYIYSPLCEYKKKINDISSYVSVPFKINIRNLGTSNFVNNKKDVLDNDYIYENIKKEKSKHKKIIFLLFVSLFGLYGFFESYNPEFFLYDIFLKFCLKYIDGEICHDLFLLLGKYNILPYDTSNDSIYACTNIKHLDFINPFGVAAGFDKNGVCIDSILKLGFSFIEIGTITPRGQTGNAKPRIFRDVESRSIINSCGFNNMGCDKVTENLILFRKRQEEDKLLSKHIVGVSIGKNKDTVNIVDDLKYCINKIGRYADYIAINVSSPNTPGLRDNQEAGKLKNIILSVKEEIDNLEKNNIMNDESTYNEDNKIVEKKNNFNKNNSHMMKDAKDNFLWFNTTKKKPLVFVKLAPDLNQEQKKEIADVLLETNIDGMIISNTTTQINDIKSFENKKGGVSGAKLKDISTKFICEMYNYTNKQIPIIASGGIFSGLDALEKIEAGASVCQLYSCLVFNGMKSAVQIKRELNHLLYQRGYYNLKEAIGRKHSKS
# [15] = P. aeruginosa biofilm formation inhibitors, primary screen, strain PAO1, LB-PBS medium, absorbance 600 nm (AID 1176); also: test concentration not given here; details: P. aeruginosa PAO1 growth/biofilm, A600, 12 h; higher = more signal
# [16] = S. cerevisiae RM11-1a growth modifiers, primary screen, strain RM11-1a, OD600, basal, 24 h (AID 1177); details: OD600, 24 h, higher = more signal, called active from +8 up or from −8 down;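 also: cultures grown under basal conditions with no added stressor; test concentration not given here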
# [17] = E. coli acrAB mutant growth effects, primary screen, E. coli filamentation inducers, strain DRC39, OD650, 24 h (AID 1178); details: higher = more signal, called active from +8 up or from −8 down;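 also: growth measured as culture turbidity by optical density at 650 nm; test concentration not given here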
# [18] = E. coli acrAB mutant growth effects, primary screen, E. coli filamentation inducers, strain DRC39, OD650, 48 h (AID 1179);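 also: screen aims at cell division blockers that make cells filament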; details: E. coli DRC39 delta-acrAB growth, higher = more signal, called active from +8 up or from −8 down
# [19] = RPMI8226 myeloma cell viability, profiling panel, resazurin fluorescence, basal, 24 h, PK04 Diversity Set (AID 1180); details: higher = more signal;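 also: RPMI8826 multiple myeloma cell line at 5000 cells per well; test concentration not given here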
# [20] = molecular target: E3 ubiquitin-protein ligase XIAP (Homo sapiens) (UniProt P98170); test: XIAP binders, primary screen, biophysical, small-molecule microarray, fluorescence 635 nm (AID 1181); details: small-molecule microarray binding, higher = more signal;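 also: score merges 667 nm emission and signal to noise over triplicate slides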
# Sequence of E3 ubiquitin-protein ligase XIAP (Homo sapiens) (P98170 whole entry, looked up): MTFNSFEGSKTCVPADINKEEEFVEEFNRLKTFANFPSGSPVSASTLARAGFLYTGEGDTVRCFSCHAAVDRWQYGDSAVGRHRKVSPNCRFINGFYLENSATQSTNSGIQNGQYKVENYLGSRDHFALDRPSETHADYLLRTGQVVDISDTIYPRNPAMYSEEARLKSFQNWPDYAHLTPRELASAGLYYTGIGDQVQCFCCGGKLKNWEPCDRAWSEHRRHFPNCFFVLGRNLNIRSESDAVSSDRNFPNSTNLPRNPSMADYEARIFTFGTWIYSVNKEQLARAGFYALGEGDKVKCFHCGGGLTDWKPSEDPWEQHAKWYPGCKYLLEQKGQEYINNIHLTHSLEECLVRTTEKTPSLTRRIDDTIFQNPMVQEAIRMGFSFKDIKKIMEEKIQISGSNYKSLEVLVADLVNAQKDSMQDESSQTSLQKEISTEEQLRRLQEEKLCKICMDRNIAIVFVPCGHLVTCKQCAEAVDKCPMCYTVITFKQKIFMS
structure (smiles),measurement,setting,value
[N-]=[N+]=NCc1ccccc1[C@H]1OC(c2ccc(OCCCO)cc2)=N[C@@]1(CCS(=O)(=O)c1ccccc1)C(N)=O,z-score,[1],-0.733
same,z-score,[2],0.0036
same,z-score,[3],-0.423
same,z-score,[4],-1.83
same,z-score,[5],-0.973
same,z-score,[6],-2.13
same,z-score,[7],-1.36 (inactive)
same,z-score,[8],-0.397
same,z-score,[9],-0.606
same,z-score,[10],0.547 (inactive)
same,z-score,[11],0.437
same,z-score,[12],-0.258 (inactive)
same,z-score,[13],0.284 (inactive)
same,composite z-score,[14],-0.136 (inactive)
same,z-score,[15],0.274 (inactive)
same,z-score,[16],-0.296 (inactive)
same,z-score,[17],0.0575 (inactive)
same,z-score,[18],-0.702 (inactive)
same,z-score,[19],-0.134
same,composite z-score,[20],0.182
CC(C)C[C@@H]1NC(=O)[C@H]2C[C@@H](C(=O)NCCCCCC[N+](C)(C)C)[C@@H](c3cccc(OCCO)c3)N2C1=O,z-score,[1],-0.53
same,z-score,[2],0.282
same,z-score,[3],0.0659
same,z-score,[4],-0.804
same,z-score,[5],-0.0361
same,z-score,[6],-0.474
same,z-score,[7],0.0908 (inactive)
same,z-score,[8],-0.271
same,z-score,[9],-0.34
same,z-score,[10],1.24 (inactive)
same,z-score,[11],1.15
same,z-score,[12],-0.703 (inactive)
same,z-score,[13],0.288 (inactive)
same,composite z-score,[14],-1.16 (inactive)
same,z-score,[15],-0.819 (inactive)
same,z-score,[16],-0.215 (inactive)
same,z-score,[17],0.481 (inactive)
same,z-score,[18],0.442 (inactive)
same,z-score,[19],0.571
same,composite z-score,[20],-0.188
NC(=O)NCC#Cc1ccc2c(c1)[C@]1(C(=O)N2)[C@H](c2ccc(O)cc2)N2[C@H](c3ccccc3)[C@H](c3ccccc3)OC(=O)[C@H]2[C@@H]1C(=O)Nc1nc2ccccc2s1,z-score,[1],0.421
same,z-score,[2],1.17
same,z-score,[3],0.157
same,z-score,[4],-0.168
same,z-score,[5],0.496
same,z-score,[6],-3.24
same,z-score,[7],0.352 (inactive)
same,z-score,[8],-1.16
same,z-score,[9],-2.12
same,z-score,[10],0.754 (inactive)
same,z-score,[11],0.971
same,z-score,[12],3.54 (inactive)
same,z-score,[13],0.972 (inactive)
same,composite z-score,[14],-0.579 (inactive)
same,z-score,[15],4.48 (inactive)
same,z-score,[16],5.85 (inactive)
same,z-score,[17],1.04 (inactive)
same,z-score,[18],1.19 (inactive)
same,z-score,[19],0.388
same,composite z-score,[20],0.591
[N-]=[N+]=Nc1ccccc1C[C@]1(C(=O)NCc2ccccc2)N=C(c2ccc(OCCCO)cc2)O[C@H]1c1ccccc1,z-score,[1],-1.66
same,z-score,[2],-0.651
same,z-score,[3],-1.14
same,z-score,[4],-2.41
same,z-score,[5],-2.86
same,z-score,[6],1.88
same,z-score,[7],-0.095 (inactive)
same,z-score,[8],-1.13
same,z-score,[9],-1.73
same,z-score,[10],-0.395 (inactive)
same,z-score,[11],-0.328
same,z-score,[12],1.41 (inactive)
same,z-score,[13],-1.73 (inactive)
same,composite z-score,[14],1.18 (inactive)
same,z-score,[15],0.811 (inactive)
same,z-score,[16],3.08 (inactive)
same,z-score,[17],0.515 (inactive)
same,z-score,[18],-0.0745 (inactive)
same,z-score,[19],-1.84
same,composite z-score,[20],0.0378
